Hits are enriched below; roughly 18% of the tested compounds scored in any of these assays.
Six1-Eya2 blk: blocks human Six1 binding to Eya2 | Q15475+O00167 | AlphaScreen GST-Six1/His-Eya2 binding, biochemical; hits give low values | activity change, % (test concentration not listed) | actives 0.56% (n = 360,000); in the data active means activity change below about -65%; inconclusive means mostly about -30% to -63%
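AlphaScreen with GST-Six1 and His-Eya2 (5X mix: 250 nM and 500 nM), glutathione donor and nickel acceptor beads; buffer 50 mM Tris pH 8.0, 300 mM NaCl, 1 mM TCEP; 1 h at 37 C in the dark.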
DT40 TDP1 no CPT: qHTS for Inhibitors of human tyrosyl-DNA phosphodiesterase 1 (TDP1): qHTS in cells in absence of CPT | DT40 Tdp1-/- hTDP1 cells, no CPT, ATP luminescence, 48 h | Potency, µM (top dose mostly 46.2 µM), actives largely listed as inhibitors | actives 15% (n = 420,000); further: nearly all actives have a fitted effect of over 55% in size
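Chicken DT40 Tdp1-/- cells complemented with human TDP1, screened without camptothecin (DMSO vehicle only), 400 cells/well. Compounds pin-transferred, cells incubated at 37 °C for at least 48 hr. Growth read as ATP-dependent luminescence (CellTiter-Glo, 30 min at RT).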
CtBP-E1A blk: CtBP/E1A binding inhibition; AlphaScreen GST-E1A/His-CtBP binding, 1536-well; hits give low values; activity change, % (test concentration not listed); actives 0.49% (n = 340,000); in the data active means activity change below about -65%; inconclusive means mostly about -30% to -63%
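In 5 uL wells, 23 nL compound meets equimolar GST-E1A and His-CtBP (5X stock 125 nM each) for 2 h, 37 °C. Beads (5X, 50 ug/mL) then 1 h, 37 °C, dark.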
IL1B secr inh: inflammasome signaling inhibition, IL-1 beta readout; THP-1 LPS/ATP IL-1B secretion, AlphaLISA, 16 h; hits give low values; activity change, % at 57.5 µM; actives 4.7% (n = 360,000); in the data active means activity change below about -50%; inconclusive means mostly about -30% to -49%
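Secreted IL-1B measured by AlphaLISA bead assay after 16 h compound exposure of THP-1 cells; compounds (final up to 57.5 uM) added 1 h before LPS (250 ng/mL) and ATP (1.25 mM) stimulation; lower signal means less secretion.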
DT40 TDP1 CPT: growth inhibition of DT40 Tdp1-/-;hTDP1 cells with camptothecin (screen for TDP1 inhibitors) | actives 12% (n = 420,000) | Potency, µM (highest dose often 46.2 µM), most hits filed as inhibitors | chicken DT40 Tdp1-/-;hTDP1 cells + 20 nM CPT, ATP luminescence, 48 h; further: nearly all actives have a fitted effect of over 55% in size
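Chicken DT40 Tdp1-/- cells stably complemented with human TDP1 were seeded at 400 cells/well in medium containing 20 nM camptothecin, exposed to pin-transferred compounds, and grown at 37 °C for at least 48 hr. Viability was read as ATP luminescence.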
TDP1 inh: TDP1 (human) enzyme inhibition. Q9NUW8. recombinant TDP1, AlphaScreen DNA substrate cleavage. Potency, µM (titrated, usually from 130 µM), most hits filed as inhibitors. actives 0.28% (n = 350,000). AID 485290; further: nearly all actives have a fitted effect of over 40% in size
Target sequence (Q9NUW8 whole entry, looked up): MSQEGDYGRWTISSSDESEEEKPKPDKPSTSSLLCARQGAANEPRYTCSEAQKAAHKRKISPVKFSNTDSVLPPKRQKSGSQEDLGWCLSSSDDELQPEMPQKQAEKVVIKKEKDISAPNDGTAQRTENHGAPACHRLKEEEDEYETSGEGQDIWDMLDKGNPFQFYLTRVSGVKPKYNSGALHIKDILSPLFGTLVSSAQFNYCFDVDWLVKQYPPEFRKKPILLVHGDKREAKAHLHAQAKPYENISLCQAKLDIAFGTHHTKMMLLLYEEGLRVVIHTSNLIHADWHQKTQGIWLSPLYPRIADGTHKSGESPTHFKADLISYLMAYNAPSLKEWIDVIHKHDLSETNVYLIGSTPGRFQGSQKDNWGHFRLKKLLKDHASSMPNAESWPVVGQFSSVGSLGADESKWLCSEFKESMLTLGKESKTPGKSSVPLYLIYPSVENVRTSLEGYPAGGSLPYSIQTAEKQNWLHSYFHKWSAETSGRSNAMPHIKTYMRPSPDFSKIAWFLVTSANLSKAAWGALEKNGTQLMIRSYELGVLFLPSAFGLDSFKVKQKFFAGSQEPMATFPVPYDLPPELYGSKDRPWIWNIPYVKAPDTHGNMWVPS
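AlphaScreen read-out: signal falls as enzyme removes the 3' tyrosine-FITC from a 5'-biotinylated DNA oligo (15 nM, 5 min, RT). Enzyme was E. coli-made recombinant Tdp1 at 1 nM, exposed to compound for 15 min beforehand; beads 10 ug/ml, 10 min.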
Numbers stand for hits. Unless noted, the call rests on the fitted dose curve; in most records, active means well fitted curve in the direction sought with a large enough effect; inconclusive means small, poorly fitted or top-dose-only effect, or another doubt; inactive means no such curve, though single readings can be large; an effect the other way counts as inactive or inconclusive.

Results for CNC(=O)c1ccccc1Sc1ccccc1CO ?
Six1-Eya2 blk: inactive; DT40 TDP1 no CPT: inactive; CtBP-E1A blk: inactive; IL1B secr inh: inactive; DT40 TDP1 CPT: inactive; TDP1 inh: inactive

What do the screens show for `NC(=O)NC1(C(=O)O)CCCC1`?
Six1-Eya2 blk: inactive; DT40 TDP1 no CPT: inactive; CtBP-E1A blk: inactive; IL1B secr inh: inactive; DT40 TDP1 CPT: inactive

Results for N#Cc1ccccc1Oc1ccccc1C=O ?
Six1-Eya2 blk: inactive; DT40 TDP1 no CPT: 16µM; IL1B secr inh: inactive; DT40 TDP1 CPT: inconclusive; TDP1 inh: inactive

What do the screens show for `Cc1nc2ccccc2n1CC(O)COC1CCCCC1` (stereo unspecified)?
Six1-Eya2 blk: inactive; DT40 TDP1 no CPT: 20.6µM; CtBP-E1A blk: inactive; IL1B secr inh: inactive; DT40 TDP1 CPT: 18.4µM; TDP1 inh: inactive

Results for COCCCn1c(C)nnc1SCC(=O)NCc1ccco1 ?
Six1-Eya2 blk: inactive; DT40 TDP1 no CPT: inactive; CtBP-E1A blk: inactive; IL1B secr inh: inactive; DT40 TDP1 CPT: inactive; TDP1 inh: inactive

How did CCCc1ccccc1OCCNC(C)=O do in these assays?
Six1-Eya2 blk: inactive; DT40 TDP1 no CPT: 18µM; CtBP-E1A blk: inactive; IL1B secr inh: inactive; DT40 TDP1 CPT: 18µM; TDP1 inh: inactive

What do the screens show for `NS(=O)(=O)c1ccc(N=Cc2c(O)c3ccccc3oc2=O)cc1`?
Six1-Eya2 blk: inactive; DT40 TDP1 no CPT: inactive; IL1B secr inh: inactive; DT40 TDP1 CPT: inactive; TDP1 inh: inactive

What do the screens show for `COc1cccc(CN2CCCC(c3nc(-c4ccncc4)ncc3-c3ccccc3)C2)c1O` (stereo unspecified)?
DT40 TDP1 no CPT: 16µM; DT40 TDP1 CPT: inconclusive

How did CCOc1ccc(NC(=S)Nc2cc(OC)c(Cl)cc2OC)cc1 do in these assays?
Six1-Eya2 blk: inactive; DT40 TDP1 no CPT: inconclusive; CtBP-E1A blk: inactive; IL1B secr inh: inactive; DT40 TDP1 CPT: 15µM; TDP1 inh: inactive

Results for O=C(COC(=O)c1c[nH]c2ccccc12)NC1CCCC1 ?
Six1-Eya2 blk: inactive; DT40 TDP1 no CPT: inactive; IL1B secr inh: inactive; DT40 TDP1 CPT: inactive; TDP1 inh: inactive

Results for O=S(=O)(c1ccc(F)cc1)N(CCO)CC(O)Cn1c2ccccc2c2ccccc21 (stereo unspecified) ?
Six1-Eya2 blk: inactive; DT40 TDP1 no CPT: 16µM; CtBP-E1A blk: inactive; IL1B secr inh: inactive; DT40 TDP1 CPT: inconclusive; TDP1 inh: inactive

How did CCOc1ccccc1Nc1cc(C)nc2ccc(C)cc12 do in these assays?
Six1-Eya2 blk: inactive; DT40 TDP1 no CPT: 20.6µM; CtBP-E1A blk: inactive; IL1B secr inh: -96.0; DT40 TDP1 CPT: inconclusive

What do the screens show for `CCCS(=O)(=O)N1CCC(C(=O)NCCCN(CC)c2cccc(C)c2)CC1`?
Six1-Eya2 blk: inactive; DT40 TDP1 no CPT: inconclusive; CtBP-E1A blk: inactive; IL1B secr inh: inactive; DT40 TDP1 CPT: inconclusive; TDP1 inh: inactive

How did Cc1oc(-c2ccc(-c3ccccc3)cc2)nc1CN(CCO)C(C)C do in these assays?
Six1-Eya2 blk: inactive; DT40 TDP1 no CPT: inconclusive; CtBP-E1A blk: inactive; IL1B secr inh: -82; DT40 TDP1 CPT: inactive

How did Cc1cc(C)c(-c2csc(Cc3nc(-c4cc5ccccc5oc4=O)cs3)n2)cc1C do in these assays?
Six1-Eya2 blk: inactive; DT40 TDP1 no CPT: 15µM; CtBP-E1A blk: inactive; IL1B secr inh: inactive; DT40 TDP1 CPT: 18µM; TDP1 inh: inactive

How did COc1ccccc1-c1csc(C(C)(O)c2ccccc2)n1 (stereo unspecified) do in these assays?
Six1-Eya2 blk: inactive; DT40 TDP1 no CPT: inconclusive; CtBP-E1A blk: inactive; IL1B secr inh: inactive; DT40 TDP1 CPT: 15µM

Compound activity as filed in PubChem BioAssay.
